Reference: PubChem BioAssay (Tox21)
Results filed as inconclusive are left out. The source made the active and inactive calls. Unless noted, the call rests on the fitted dose curve; in most records, active means well fitted curve in the direction sought with a large enough effect in the repeat runs; inconclusive means weak or mixed curves; inactive means no such curve, though single readings can be large; an effect the other way counts as inactive or inconclusive.

Assays:
[1] = qHTS assay to identify small molecule agonists of the vitamin D receptor (VDR) signaling pathway - cell viability counter screen (AID 743224); further: nearly all actives have a fitted effect of over 50% in size; further: potency means the concentration at half of the fitted maximal effect
In short: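 VDR-bla cell line, quantitative HTS format; 16 h compound incubation (37C, 5% CO2); ATP-based CellTiter-Glo luminescence measured in the reporter assay wells.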

[2] = qHTS assay to identify small molecule antagonists of the vitamin D receptor (VDR) signaling pathway - cell viability counter screen (AID 743225); further: nearly all actives have a fitted effect of over 50% in size; further: potency means the concentration at half of the fitted maximal effect
In short: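 Luminescent cell viability (CellTiter-Glo) in VDR-bla HEK 293T cells after 16 h compound exposure at 37C in the presence of 3 nM final 1-alpha,25-dihydroxy vitamin D3.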

[3] = qHTS assay to identify small molecule agonists of the NFkB signaling pathway (AID 1159509; active means well fitted curve in the direction sought with a large enough effect in the signal ratio in the repeat runs, not every such curve was filed as active; the % refers to the signal ratio)
In short: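 ME-180 NFkB-bla, 2,000 cells/well, overnight plating; cpd pinned in DMSO, 5 h 37 C; B/G FRET substrate 1.5 h RT; ex 405, em 460/530 nm.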

[4] = qHTS assay to identify small molecule agonists of the endoplasmic reticulum stress response signaling pathway (AID 1159516; active means well fitted activation curve with a large enough effect in the signal ratio in the repeat runs, not every such curve was filed as active; the % refers to the signal ratio)
In short: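 ER stress element reporter (bla) in HeLa. 1,500 cells/well, overnight attachment; 5 hr compound; 2 hr RT substrate; dual-emission fluorescence.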

[5] = qHTS assay to identify small molecule agonists of the endoplasmic reticulum stress response signaling pathway - cell viability counter screen (AID 1159517; calls by dose curve; further: nearly all actives have a fitted effect of over 50% in size; further: potency means the concentration at half of the fitted maximal effect)
In short: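 CellTiter-Glo was added to wells already read for beta-lactamase FRET, and luminescence was recorded 30 min later. Cells: ESRE-bla HeLa, 1,500 per well, compound exposure 5 hr at 37 C.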

[6] = target: Nuclear receptor ROR-gamma (Homo sapiens) (UniProt P51449); experiment: qHTS assay to identify small molecule antagonists of the retinoid-related orphan receptor gamma (ROR-gamma) signaling pathway (AID 1159521; further: nearly all actives have a fitted effect of over 50% in size; further: potency means the concentration at half of the fitted maximal effect)
In short: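 CHO cells expressing RORγ under a TET-on promoter, luciferase under RORE control. Dox 1 uM final, 16 h; compounds added 2 h prior. Luminescence decrease measured.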

[7] = target: Retinoic acid receptor RXR-alpha (Homo sapiens) (UniProt P19793); experiment: qHTS assay to identify small molecule agonists of the RXR signaling pathway (AID 1159527; calls by dose curve; further: nearly all actives have a fitted effect of over 35% in size; further: potency means the concentration at half of the fitted maximal effect)
Chain of Retinoic acid receptor RXR-alpha (Homo sapiens) (P19793 whole entry, looked up): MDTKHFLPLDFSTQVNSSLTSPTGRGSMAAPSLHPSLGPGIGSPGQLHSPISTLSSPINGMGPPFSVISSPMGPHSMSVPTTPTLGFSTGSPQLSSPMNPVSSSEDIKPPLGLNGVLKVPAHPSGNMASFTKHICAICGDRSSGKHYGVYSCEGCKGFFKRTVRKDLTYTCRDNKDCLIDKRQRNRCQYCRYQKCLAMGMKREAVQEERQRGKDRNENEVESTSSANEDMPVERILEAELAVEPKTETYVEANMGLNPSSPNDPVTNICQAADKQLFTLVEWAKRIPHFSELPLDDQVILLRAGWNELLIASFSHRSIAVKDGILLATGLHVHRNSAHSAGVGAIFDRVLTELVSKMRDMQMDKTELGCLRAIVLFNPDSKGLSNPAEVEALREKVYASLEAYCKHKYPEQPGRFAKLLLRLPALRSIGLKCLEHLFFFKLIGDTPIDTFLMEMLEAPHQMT
In short: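 Beta-lactamase reporter assay, agonist format. Engineered HEK 293T line, charcoal-stripped FBS at 2%, overnight (16 hr) exposure, fluorescence at 460 and 530 nm after 405 nm excitation.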

[8] = qHTS assay to identify small molecule agonists of the RXR signaling pathway - cell viability counter screen (AID 1159529); further: nearly all actives have a fitted effect of over 50% in size; further: potency means the concentration at half of the fitted maximal effect
In short: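 Same-well viability check after the LiveBLAzer FRET read: CellTiter-Glo added, luminescence measured after 30 min at room temperature. Reporter HEK 293T cells had been treated with compounds for 16 hr following a 5 hr preincubation.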

[9] = qHTS assay to identify small molecule antagonists of the retinoid-related orphan receptor gamma (ROR-gamma) signaling pathway - cell viability counter screen (AID 1159520); further: nearly all actives have a fitted effect of over 50% in size; further: potency means the concentration at half of the fitted maximal effect
In short: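 Tet-on ROR gamma CHO cells (1,000/well) were plated 4 hr, given compounds in DMSO for 2 hr at 37 C, then induced with 1 uM final doxycycline for 16 hr. Viability was read as ATP by CellTiter-Glo luminescence after 30 min.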

[10] = qHTS assay to identify small molecule agonists of the AP-1 signaling pathway - cell viability counter screen (AID 1159525; calls by dose curve; further: nearly all actives have a fitted effect of over 55% in size)
In short: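 ME-180 AP-1-bla, 2500 cells/well, Opti-MEM + 0.5% dialyzed FBS; overnight 37 °C; cpd 15-pt titration, 5 h 37 °C; CellTiter-Glo 30 min RT; luminescence read; normalised to TOAB and DMSO controls.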

[11] = qHTS assay to identify small molecule agonists of the AP-1 signaling pathway (AID 1159526; calls by dose curve)
[12] = qHTS assay to identify small molecule antagonists of the retinoid acid receptor (RAR) signaling pathway - cell viability counter screen (AID 1159551); further: nearly all actives have a fitted effect of over 35% in size; further: potency means the concentration at half of the fitted maximal effect
In short: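 Following overnight attachment, C3RL4 reporter cells received DMSO-dissolved compounds and then retinol (1 uM final). Six hours later at 37 C, ATP content was measured by CellTiter-Glo luminescence.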

[13] = qHTS assay to identify small molecule antagonists of the retinoic acid receptor (RAR) signaling pathway (AID 1159552; further: nearly all actives have a fitted effect of over 50% in size; further: potency means the concentration at half of the fitted maximal effect)
In short: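 Readout: luciferase luminescence, 30 min post-reagent at RT. Setup: C3RL4 RARE reporter cells, compounds plus retinol 1 uM final, 6 hr incubation at 37 C and 5% CO2.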

[14] = qHTS assay to identify small molecule agonists of the retinoic acid receptor (RAR) signaling pathway (AID 1159553); conditions: C3RL4 RARE luciferase reporter, agonist, 6 h; activation: at 73.3 µM (top of the series)
In short: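 Cell line C3RL4, RARE luciferase reporter. Treatment: compounds in DMSO, 6 hr, 37 C, 5% CO2, after overnight plating. Detection: luminescence, 30 min RT after reagent.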

Measured: Potency

Cc1cc(O)ccc1O
active: [6] 24.6 µM | [8] 22.1 µM
inactive: [1] | [2] | [3] | [4] | [5] | [7]

O=C(O)CCCCCCCCCCCBr
not listed: [2] | [6] | [8] | [14]
inactive: all other assays above

COc1cc(N)c(Cl)cc1C(=O)NC1CCN(CCCOc2ccc(F)cc2)CC1OC (configuration not stated)
not listed: [1] | [7] | [10] | [14]
inactive: all other assays above

O=[N+]([O-])c1cc(C2CCCCC2)c(O)c([N+](=O)[O-])c1
active: [6] 4.31 µM
inactive: [3] | [4] | [5] | [7] | [12] | [14]

O=C(O)C[C@H](NC(=O)OCc1ccccc1)C(=O)O
not listed: [6] | [14]
inactive: all other assays above

Cc1cc(O)c(C)c(C)c1O
active: [1] 29.8 µM
not listed: [2] | [6] | [13] | [14]
inactive: all other assays above

Oc1cccc(Nc2ccccc2)c1
not listed: [6] | [14]
inactive: all other assays above

CCCCCC[C@@H](O)C/C=C\CCCCCCCC(=O)OCC(O)CO (some centres not stated)
active: [7] 49 µM
not listed: [6] | [8] | [10] | [11] | [14]
inactive: all other assays above

CC(=O)Nc1cc(S(=O)(=O)O)cc2cc(S(=O)(=O)O)c(N=Nc3ccccc3)c(O)c12
active: [12] 24.3 µM
not listed: [6] | [7] | [9]
inactive: all other assays above

CC(C)Nc1cccnc1N1CCN(C(=O)c2cc3cc(NS(C)(=O)=O)ccc3[nH]2)CC1
not listed: [6] | [14]
inactive: all other assays above

CCOC(=O)c1ccc(I)cc1
not listed: [6] | [11] | [14]
inactive: all other assays above

O=C(O)CCC(=O)C(=O)O
not listed: [2] | [6]
inactive: all other assays above

CCOC(C)=O
not listed: [6] | [10]
inactive: all other assays above

CN1CCCN=C1COC(=O)C(O)(c1ccccc1)C1CCCCC1 (configuration not stated)
not listed: [6] | [7]
inactive: all other assays above

COc1cc(C(=O)NC2CCN(C)CC2)ccc1Nc1ncc2c(n1)N(C1CCCC1)CC(F)(F)C(=O)N2C
inactive: [3] | [4] | [11]
active: [1] 15.9 µM | [2] 7.11 µM | [5] 50.4 µM | [9] 22.3 µM | [6] 15.8 µM | [8] 31.8 µM | [13] 2.5 µM

N#[N+]c1ccc2c(S(=O)(=O)[O-])cccc2c1O
not listed: [10] | [14]
inactive: all other assays above

CC(CC1c2ccccc2CCc2ccccc21)CN(C)C (configuration not stated)
inactive: [1] | [3] | [4] | [5] | [9] | [7] | [12]
